# Bioassay records (PubChem)
# Mtb UGM inh = M. tuberculosis UGM enzyme inhibitors, primary screen, biochemical, fluorescence polarization, single point; purified UGM, fluorescence polarization probe displacement; inhibition, % at 10 µM; 0.06% of 320,000 active; AID 504406, 2011; in the data active = inhibition above about 10%, passing the limit was not always enough
# Target sequence (P9WIQ1 whole entry, looked up): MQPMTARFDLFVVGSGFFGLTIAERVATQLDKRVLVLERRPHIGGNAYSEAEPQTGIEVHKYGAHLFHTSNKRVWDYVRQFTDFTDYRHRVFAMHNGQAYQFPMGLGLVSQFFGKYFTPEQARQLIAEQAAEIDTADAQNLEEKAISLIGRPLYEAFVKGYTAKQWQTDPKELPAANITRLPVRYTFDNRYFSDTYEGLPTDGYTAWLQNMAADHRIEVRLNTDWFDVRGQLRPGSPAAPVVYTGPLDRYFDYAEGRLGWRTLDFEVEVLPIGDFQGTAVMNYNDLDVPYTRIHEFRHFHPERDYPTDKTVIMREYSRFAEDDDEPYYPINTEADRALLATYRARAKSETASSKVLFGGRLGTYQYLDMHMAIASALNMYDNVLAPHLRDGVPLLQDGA
# Rv3671c inh = Rv3671c serine protease inhibitors, primary screen, biochemical, fluorescence polarization, M. tuberculosis H37Rv. P9WHR9. 0.048% of 320,000 active. inhibition, % at 5.96 µM. AID 2606, 2010; in the data active = inhibition above about 38%;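 also: extracellular domain of Rv3671c used as enzyme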
# RecA splice inh = Mtb RecA intein splicing inhibitors, primary screen, biochemical, fluorescence, HTS | Protein RecA (Mycobacterium tuberculosis (strain ATCC 25618 / H37Rv)), P9WHJ3 | cell-free RecA intein splicing | inhibition, % (test concentration not listed) | 0.75% of 290,000 active; in the data active = inhibition above about 30%
# FBA Mtb inh = Mtb FBA enzyme inhibitors, primary screen, biochemical, fluorescence, strain H37Rv | Fructose-bisphosphate aldolase (Mycobacterium tuberculosis (strain ATCC 25618 / H37Rv)), … | purified M. tuberculosis FBA, fluorescence read-out | inhibition, % at 1 µM | 2.3% of 360,000 active | AID 588726, 2011
# GDH-TPI counter-1 = GDH-TPI coupling enzyme inhibitors, primary screen, artefact control for M. tuberculosis FBA inhibitor project, biochemical, absorbance, full deck; GDH-TPI coupled enzyme counterscreen, NADH absorbance; inhibition, % at 4.8 µM; 1.2% of 360,000 active; in the data active = inhibition above about 30%
# Vc quorum ag = inducers of Vibrio cholerae quorum light production without autoinducers, primary screen, BH1578 luxS cqsA deficient, single point. V. cholerae BH1578 lux reporter, luminescence, 6 h. activation, % at 18.7 µM. 0.16% of 350,000 active; in the data active = activation mostly above about 9.7%, no sharp cut-off
# Mtb FBA inh conf = M. tuberculosis aldolase blockers, biochemical, fluorescence, strain H37Rv, confirmation | shares compounds with FBA Mtb inh | purified M. tuberculosis FBA, fluorescence read-out | inhibition, % at 1 µM | 78% of 5,600 active
# GDH-TPI counter-2 = GDH-TPI coupling enzyme inhibitors, artefact control for M. tuberculosis FBA inhibitor project, biochemical, fluorescence, high throughput. shares compounds with FBA Mtb inh. AID 652141, 2013. 81% of 5,600 active. inhibition, % at 1 µM. GDH-TPI coupled enzyme counterscreen; in the data active = inhibition above about 10%
# Numbers stand for hits; n = inactive; x = no result given; + = active, no number. The list is not random: actives were taken first. Their share in the collection is about 4.1%. Rule as the data show it, unless noted: active = inhibition above about 27%; inactive = the rest.
SMILES,Mtb UGM inh,Rv3671c inh,RecA splice inh,FBA Mtb inh,GDH-TPI counter-1,Vc quorum ag,Mtb FBA inh conf,GDH-TPI counter-2
CCOc1ccc2[nH]c(=O)c(CN(Cc3nnnn3Cc3ccco3)C3CCCCC3)cc2c1,n,n,n,n,n,n,x,x
Nc1nc(-c2ccccc2)[nH]c(=O)c1N,n,n,n,29,n,n,72,53
Cc1cc(OC(C)C(=O)NC2CC(C)(C)NC(C)(C)C2)c2c(C)c(C)c(=O)oc2c1 (configuration not stated),x,x,x,71,n,n,+,+
CCc1ccccc1NC(=O)CNC(=O)c1cc(C2CC2)nc2c1cnn2C(C)C,n,n,x,37,n,n,+,+
O=C(C(=O)c1cc(Br)ccc1O)c1cc(Br)ccc1O,x,x,x,n,n,x,x,x
c1ccc2c(c1)Oc1cccc3cccc-2c13,n,n,n,28,n,n,86,81
COCCn1cc(C(=O)N2CCC3(CC2)OCCO3)c2c3ccccc3n(C)c2c1=O,n,n,x,37,n,n,144,120
CC(=O)OCC(=O)C1(O)CCC2C3CCC4=CC(=O)C=CC4(C)C3C(O)CC21C (configuration not stated),n,n,n,n,n,n,x,x
Cn1c(=O)c2cc(NC(=O)NCCc3cccs3)ccc2n1C/C=C/c1ccccc1,x,x,x,65,n,n,n,n
COc1ccc2oc(C(=O)OCC(=O)NCC3CCCO3)c(C)c2c1 (configuration not stated),n,n,n,36,n,n,91,81
COc1cc(Cl)ccc1OCc1cc(C(=O)N[C@H]2CCCCNC2=O)no1,n,n,n,n,n,n,x,x
CC(C)(C)c1ccc(CC(=O)N2CCC2(C)C(=O)NCc2cccs2)cc1 (configuration not stated),x,x,x,n,n,n,x,x
COc1cc(C(=O)Nc2cccc(-c3nc4ccccc4o3)c2C)cc(OC)c1OC,x,x,n,n,n,n,x,x
Cc1nc2c(c(=O)c3ccccc3n2C)c(=O)n1C1CCCCCC1,n,n,n,37,n,n,45,46
Nc1c(C(=O)NCCc2ccccc2)c2nc3ccccc3nc2n1CCN1CCOCC1,n,n,n,27.5,n,n,72.9,53.3
CCNC(=S)Nc1ccc2c(c1)c(=O)n(C)n2Cc1cccc(C(F)(F)F)c1,x,x,x,80.5,n,n,190.1,149.7
Nc1c(C(=O)OCc2ccccc2)c2nc3ccccc3nc2n1Cc1cccs1,n,n,n,50.6,n,n,168.5,149.7
Cc1ccc2nc(-c3ccncc3)c(NC3CCCC3)n2c1,n,n,n,n,n,n,x,x
c1ccc2c(-c3cn4ccccc4n3)c[nH]c2c1,n,n,n,x,x,x,x,x
Cc1oc2cc(O)ccc2c(=O)c1Oc1ccccc1,n,n,n,101,n,n,83,59
CCOC(=O)NN1C(=O)c2ccccc2NC1c1cccs1 (configuration not stated),n,n,n,31.3,n,n,82.3,70.3
CCN(CC)S(=O)(=O)c1cccc(C(=O)N/N=C/c2ccc(N3CCOCC3)cc2)c1,n,n,n,28,n,n,n,n
Fc1cc(F)c2nc(Nc3nc4cc5c(cc4s3)OCO5)sc2c1,n,n,n,32,n,n,84,66
CC1=CCC[C@H]2[C@H](C1)C(=O)C[C@@H](C)[C@]2(C)CC/C(=C/CO)CO,x,n,x,n,n,n,x,x
N#Cc1cccnc1N1CCN(C(=O)c2cccs2)CC1,n,x,n,n,n,n,x,x
SMILES,Mtb UGM inh,Rv3671c inh,RecA splice inh,FBA Mtb inh,GDH-TPI counter-1,Vc quorum ag,Mtb FBA inh conf,GDH-TPI counter-2
CCCn1c(N)c(N(CCOC)C(=O)COC(=O)c2ccccc2NCCO)c(=O)[nH]c1=O,n,n,n,90,n,n,122,103
O=C(CSc1nc2nc(-c3cccs3)cc(C(F)(F)F)c2c(=O)[nH]1)NCc1ccco1,n,n,n,95,n,n,n,n
CCN(CC)c1ccc(-c2nn3c(-c4ccccc4OC)nnc3s2)cc1,n,n,n,30.8,n,n,51.9,31.1
Cc1c(Cl)c([N+](=O)[O-])nn1Cc1ccc(C(=O)N/N=C\c2ccccn2)o1,n,n,x,n,n,n,x,x
Cc1[nH]n2c(=O)cc(C(C)(C)C)nc2c1-c1ccccc1,n,n,n,50,n,n,n,n
CCc1cc(C(=O)O)c(NC(=O)/C=C/c2ccc(OC)c(OC)c2)s1,n,n,n,n,n,n,x,x
CC1(C(=O)NS(=O)(=O)c2cccc(F)c2)CCN1C(=O)CCC1CCCC1 (configuration not stated),x,x,x,n,n,n,x,x
O=C(C[n+]1cc(-c2ccc(Cl)cc2)n2c1CCCCC2)c1ccccc1,n,n,n,n,n,n,x,x
N#Cc1ccc(CN2CCN(C(=O)C3CC(=O)N(c4ccc5c(c4)OCCO5)C3)CC2)cc1 (configuration not stated),x,x,x,n,n,n,x,x
CC(Oc1ccc2ccc(=O)oc2c1)C(=O)NCCN1CCOCC1 (configuration not stated),n,n,n,28,n,n,151,110
NNC(=O)c1ccccc1CO,n,n,n,x,x,x,x,x
FC(F)(F)c1cccc(NC(=S)NCc2ccccc2)c1,n,n,n,n,n,n,x,x
O=C(O)c1cn(-c2ccc(F)cc2)c2cc(N3CCNCC3)c(F)cc2c1=O,x,x,x,33,n,n,170,136
Cc1ccc(-c2csc3ncnc(SCC(=O)NCC4CCCO4)c23)cc1 (configuration not stated),n,n,x,n,n,n,x,x
Cc1c2n(c3ccccc13)CC/C2=N\O,n,n,n,n,n,n,x,x
Cc1cc(SCc2cc(=O)[nH]c3ccccc23)nc2ccccc12,n,n,n,n,n,n,x,x
CCOC(=O)C1CCN(C(=O)c2cn(CCOC)c(=O)c3c2c2ccccc2n3C)CC1,x,n,n,46,n,n,84,68
Cc1cc(NC(=O)c2ccc3sc([C@@H]4O[C@H](CO)[C@H](O)[C@H](O)[C@H]4O)nc3c2)no1,x,x,x,n,n,n,x,x
COc1ccc(CCNC(=O)C/C(C)=N/NC(=O)c2ccc([N+](=O)[O-])cc2Cl)cc1OC,n,n,x,n,n,n,x,x
COc1ccc2cc(C(=O)C3CCCN(C(=O)c4csnn4)C3)ccc2c1 (configuration not stated),n,n,n,96,n,n,44,35
Cc1cccc(NS(=O)(=O)Cc2ccccc2)n1,n,n,n,66,n,n,66,54
